Results as given in the supplement of paper PMC10811239.

The compounds below were run on LEGO organoid PTN (PTEN-/-; TP53-/-; NF1-/-) (assay: bioluminescence (viable cell) signal fold change after vs before treatment, normalised to DMSO (ratio); higher = more tumour cell growth / less inhibition). Settings: 10 µM; treatment time 6 days.
Experimental: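 Luc2-labelled iPSC-derived glioblastoma-like organoids (LEGOs, genotypes PT = PTEN-/-;TP53-/-, PTCC = plus CDKN2A/B-/-, PTN = plus NF1-/-) were treated with 10 uM drug for 6 days (applied every other day) at 37 C. Bioluminescence imaging was done before treatment and 2 days after the last dose. BLI signals were normalised to the DMSO control on the same day and then to the pre-treatment signal (N=3).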

Structure (SMILES)	bioluminescence
CC(C)c1nc(CN(C)C(=O)N[C@H](C(=O)N[C@@H](Cc2ccccc2)C[C@H](O)[C@H](Cc2ccccc2)NC(=O)OCc2cncs2)C(C)C)cs1 [Ritonavir]	1.83
Cc1nc2n(c(=O)c1CCN1CCC(c3noc4cc(F)ccc34)CC1)CCCC2 [Risperidal]	1.31
CC(C(=O)O)c1cccc(C(=O)c2ccccc2)c1 (configuration not stated) [Ketoprofen]	1.02
Cc1ccccc1C(OCCN(C)C)c1ccccc1.O=C(O)CC(O)(CC(=O)O)C(=O)O (configuration not stated) [Orphenadrine Citrate]	0.98
CS(=O)(=O)c1ccc(C2=C(c3ccccc3)C(=O)OC2)cc1 [Rofecoxib]	2.18
CS(=O)(=O)c1cccc(C[C@H](NC(=O)c2c(Cl)cc3c(c2Cl)CCN(C(=O)c2ccc4ccoc4c2)C3)C(=O)O)c1 [Lifitegrast]	0.439
COc1cccc2c1C(=O)c1c(O)c3c(c(O)c1C2=O)C[C@@](O)(C(=O)CO)C[C@@H]3O[C@H]1C[C@H](N)[C@@H](O)[C@H](C)O1.Cl [Epirubicin hydrochloride]	0.00894
CC/C(=C(\c1ccccc1)c1ccc(OCCN(C)C)cc1)c1ccccc1.O=C(O)CC(O)(CC(=O)O)C(=O)O [Tamoxifen Z-isomer citrate]	6.34
N#Cc1ccc2[nH]cc(CCCCN3CCN(c4ccc5oc(C(N)=O)cc5c4)CC3)c2c1 [Vilazodone]	0.898
Cl.N=C(N)NC(=O)Cc1c(Cl)cccc1Cl [Guanfacine hydrochloride]	0.496
Cc1c(C)c2c(c(C)c1O)CC[C@@](C)(CCC[C@H](C)CCC[C@H](C)CCCC(C)C)O2 [α-Vitamin E]	2.48
CC(=O)OCC[N+](C)(C)C.[Cl-] [Acetylcholine chloride]	1.15
CN(C)CCCN1c2ccccc2CCc2ccccc21.Cl [Imipramine hydrochloride]	0.961
O=C(O)c1cccnc1 [Niacin]	1.59
Cc1nc2n(c(=O)c1CCN1CCC(c3noc4cc(F)ccc34)CC1)CCCC2O (configuration not stated) [Paliperidone]	0.593
COc1cc2c(Nc3ccc(Br)cc3F)ncnc2cc1OCC1CCN(C)CC1 [Vandetanib]	0.168
S=c1nc[nH]c2nc[nH]c12 [Mercaptopurine]	0.946
CC(=O)c1c(C)c2cnc(Nc3ccc(N4CCNCC4)cn3)nc2n(C2CCCC2)c1=O.O=S(=O)(O)CCO [Palbociclib Isethionate]	1.14
CCc1cc2c(cc1N1CCC(N3CCOCC3)CC1)C(C)(C)c1[nH]c3cc(C#N)ccc3c1C2=O.Cl [Alectinib hydrochloride]	1.36
CN(C)CC(c1ccc(O)cc1)C1(O)CCCCC1.O=C(O)CCC(=O)O (configuration not stated) [Desvenlafaxine succinate hydrate]	0.536
FC(F)(F)c1ccc(CNc2ccc(Cc3c[nH]c4ncc(Cl)cc34)cn2)cn1 [Pexidartinib]	0.351
COc1cc(C(C)=O)ccc1OCCCN1CCC(c2noc3cc(F)ccc23)CC1 [Iloperidone]	2.12
Nc1nc(=O)n([C@@H]2CS[C@H](CO)O2)cc1F [Emtricitabine]	0.495
N[C@H](C(=O)O)[C@H](O)c1ccc(O)c(O)c1 [Droxidopa]	3.13
CNCCCN1c2ccccc2CCc2ccccc21.Cl [Desipramine hydrochloride]	1.22
NS(=O)(=O)c1cc2c(cc1Cl)N=CNS2(=O)=O [Chlorothiazide]	1.33
CN(C)CC(c1ccc(O)cc1)C1(O)CCCCC1 (configuration not stated) [Desvenlafaxine]	0.36
